Assay results from PubChem BioAssay (Tox21).
Results filed as inconclusive are left out. Where a call stands in place of a potency, no number is given. Calls of active or inactive are those of the source. The call rests on the fitted dose curve.
Potency means the concentration at half of the fitted maximal effect.

Test: p53 small molecule agonists, cell-based qHTS assay with rat liver microsomes: qHTS cell viability counter screen (AID 1963580); further: nearly all actives have a fitted effect of over 45% in size
Settings: p53RE-bla HCT-116 + rat microsomes, ATP viability, 16 h; series mostly up to 66 µM
From the text: National Center for Advancing Translational Sciences [NCATS]
Division of Preclinical Innovation [DPI]
U.S. Environmental Protection Agency [EPA]
National Institutes of Environmental Health Sciences [NIEHS]
National Toxicology Program [NTP]
U.S. Food and Drug Administration [FDA]
p53, a tumor suppressor protein, is activated following cellular insult, including DNA damage and other cellular stresses. The activation of p53 regulates cell fate by inducing DNA repair, cell cycle arrest, apoptosis, or cellular senescence. The activation of p53, therefore, is a good indicator of DNA damage and other cellular stresses. The CellSensor p53RE-bla HCT-116 cell line contains a stably integrated beta-lactamase reporter gene under control of the p53 response elements. The activation of the reporter gene under culture conditions can be detected by fluorescence intensity. This cell line was used to screen the Tox21 10K compound library in the condition of presence of rat liver microsomes and to identify agonists that activate the p53 signaling pathway after in vitro metabolic activation (Ooka et al., Archive of Toxicology 96:1975-1987, 2022). The cytotoxicity of the Tox21 compound library against the p53 RE-bla HCT-116 cell line was tested in parallel by measuring the intra cellular ATP content in the same wells.
Tox21 Assay Protocol Summary:
The p53RE-bla cells were dispensed at 4,000cells/3ul/well in 1536-well black-clear bottom plates. After the assay plates were incubated at 37 C, 5% CO2 incubator for 5 hours, 23 nL of compounds dissolved in DMSO, positive controls or DMSO only was transferred to the assay plate. Following compound addition, 3 uL of rat liver microsomes (Molecular Toxicology, Boone, NC) at final concentration of 0.5 mg/mL and 1uL of B-Nicotinamide adenine dinucleotide 2'-phosphate (NADPH) at final concentration of 0.5 mg/mL were transferred to the assay plate. The plates were incubated at 37 C for 16 hours. 1 uL of LiveBLAzer detection mixture was added to each well and the plates were incubated at room temperature in the dark for 2 h. Fluorescence intensity at 460 and 530 nm emission and 405 nm excitation were measured by an Envision plate reader. For cell viability readout that measures cytotoxicity, 4 ul/well of CellTiter-Glo reagent was added into the assay plates using a Flying Reagent Dispenser. After 30 min incubation at room temperature, the luminescence intensity in the plates was measured using a ViewLux plate reader.
For `CCCCS(=O)(=O)N[C@@H](Cc1ccc(OCCCCC2CCNCC2)cc1)C(=O)O`, the Potency was “inactive”.
With `C[C@H](CCC(=O)O)[C@H]1CC[C@H]2[C@@H]3[C@H](O)C[C@@H]4C[C@H](O)CC[C@]4(C)[C@H]3C[C@H](O)[C@]12C` the Potency was “inactive”.
For `CCCCCCCC/C=C\CCCCCCCCN`, the Potency was “inactive”.
In the case of `ClC1=C(Cl)C1(Cl)Cl`, the Potency is reported as “inactive”.
For `CCCCOC(=O)C(C)O` (stereo not given), the Potency was “inactive”.
In the case of `CN(C)[C@@H]1C(=O)C(C(=O)NCN2CCCC2)=C(O)[C@@]2(O)C(=O)C3=C(O)c4c(O)cccc4[C@@](C)(O)C3C[C@@H]12` (stereo not given in full), the Potency is reported as “inactive”.
For `O=C(CCCN1CCN(c2ccccn2)CC1)c1ccc(F)cc1`, the Potency was “inactive”.
In the case of `CC(C)C[P+](C)(CC(C)C)CC(C)C`, the Potency is reported as “inactive”.
With `CC1(C)C(=O)N(CO)C(=O)N1CO` the Potency was “inactive”.
For `CCN1CCCC1CNC(=O)c1cc(S(N)(=O)=O)ccc1OC` (stereo not given), the Potency was “inactive”.
In the case of `Nc1cccc(S(=O)(=O)O)c1`, the Potency is reported as “inactive”.
For `COC(=O)[C@H]1[C@H]2C[C@@H]3c4[nH]c5cc(OC)ccc5c4CCN3C[C@H]2C[C@@H](OC(=O)COc2ccc(OC)cc2)[C@@H]1OC`, the Potency was “inactive”.
With `CC(=O)OC(C)c1ccccc1` (stereo not given) the Potency was “inactive”.
In the case of `Cc1ccc(C(=O)Oc2ccc(C(O)CNC(C)(C)C)cc2OC(=O)c2ccc(C)cc2)cc1` (stereo not given), the Potency is reported as “inactive”.
In the case of `O=C(c1ccccc1)c1cccc(O)c1`, the Potency is reported as “inactive”.
With `CCOC(=O)C1=NN(c2ccc(Cl)cc2Cl)C(C)(C(=O)OCC)C1` (stereo not given) the Potency was “inactive”.
In the case of `COc1cc(-c2ccc(N=C=O)c(OC)c2)ccc1N=C=O`, the Potency is reported as “inactive”.
In the case of `O=C(O)C(Cc1cc(I)c(O)c(I)c1)c1ccccc1` (stereo not given), the Potency is reported as “inactive”.
For `c1ccc(CCCc2ccccn2)cc1`, the Potency was “inactive”.
For `CC1CC(C)C(=O)C1=O` (stereo not given), the Potency was “inactive”.
For `CC1CCCCC1`, the Potency was “inactive”.
For `OC1CCCc2ccccc21` (stereo not given), the Potency was “inactive”.
For `N[C@H]1CN(c2c(F)cc3c(=O)c(C(=O)O)cn(C4C[C@H]4F)c3c2Cl)CC12CC2` (stereo not given in full), the Potency was “inactive”.
For `C[N+]1(CC2COC(c3ccccc3)(C3CCCCC3)O2)CCCCC1` (stereo not given), the Potency was “inactive”.
With `CC(=O)OCC(=O)[C@@]1(O)CC[C@H]2[C@@H]3CCC4=CC(=O)C=C[C@]4(C)[C@@]3(F)[C@@H](O)C[C@@]21C` the Potency was “inactive”.
In the case of `C1CC(COCC2CO2)CCC1COCC1CO1` (stereo not given), the Potency is reported as “inactive”.
With `CN1C(=O)CC(c2ccccc2)C1=O` (stereo not given) the Potency was “inactive”.
With `CCCS(=O)c1ccc2nc(NC(=O)OC)[nH]c2c1` (stereo not given) the Potency was “inactive”.
For `CC(CC(=O)O)CC(C)(C)C` (stereo not given), the Potency was “inactive”.
With `CCCCCCCC/C=C\CCCCCCCCOCCO` the Potency was 53 µM (active).
In the case of `CCCC(=O)OC(=O)CCC`, the Potency is reported as “inactive”.
In the case of `C[C@@H]1[C@H](O)[C@@H](C)/C=C/C=C\C=C\C=C\C=C\C=C\C=C\[C@H](O[C@@H]2O[C@H](C)[C@@H](O)[C@H](N)[C@@H]2O)C[C@@H]2O[C@](O)(C[C@@H](O)C[C@@H](O)[C@H](O)CC[C@@H](O)C[C@@H](O)CC(=O)O[C@H]1C)C[C@H](O)[C@H]2C(=O)O` (stereo in doubt), the Potency is reported as “inactive”.
In the case of `O=C(CCCCC(=O)Nc1c(I)cc(I)c(C(=O)O)c1I)Nc1c(I)cc(I)c(C(=O)O)c1I`, the Potency is reported as “inactive”.
For `Nc1ccc(C(=O)NCC(=O)O)cc1`, the Potency was “inactive”.
In the case of `O=C(CN1CCN(Cc2ccc3c(c2)OCO3)CC1)N1c2ccccc2Sc2ccccc21`, the Potency is reported as “inactive”.
In the case of `Cc1cccc(C)c1NC(=O)c1ccccc1C(=O)O`, the Potency is reported as “inactive”.
In the case of `O=[N+]([O-])c1cccc(I)c1`, the Potency is reported as “inactive”.
For `O=C(NCCN1CCOCC1)c1ccc(Cl)cc1`, the Potency was “inactive”.
With `CCNC(=O)NCCCOc1cccc(CN2CCCCC2)c1` the Potency was “inactive”.
In the case of `CCCCCCCCCCCCCCCCCCN(C)C`, the Potency is reported as “inactive”.
